Parameters in all cases: scale not given: direction of the effect not stated beside the values
In test [1] the target is Protein translocase subunit SecA (Escherichia coli (strain K12)) (UniProt P10408). Kind of test: Assay to Identify E. coli SecA ATPase Inhibitors. It counts as functional. The following applies: 30 µM.
Test [2] addresses T1, Ubiquitin-activating enzyme e1, putative (Leishmania donovani (strain BPK282A1)) (UniProt E9BSI1).
T1 sequence (whole entry): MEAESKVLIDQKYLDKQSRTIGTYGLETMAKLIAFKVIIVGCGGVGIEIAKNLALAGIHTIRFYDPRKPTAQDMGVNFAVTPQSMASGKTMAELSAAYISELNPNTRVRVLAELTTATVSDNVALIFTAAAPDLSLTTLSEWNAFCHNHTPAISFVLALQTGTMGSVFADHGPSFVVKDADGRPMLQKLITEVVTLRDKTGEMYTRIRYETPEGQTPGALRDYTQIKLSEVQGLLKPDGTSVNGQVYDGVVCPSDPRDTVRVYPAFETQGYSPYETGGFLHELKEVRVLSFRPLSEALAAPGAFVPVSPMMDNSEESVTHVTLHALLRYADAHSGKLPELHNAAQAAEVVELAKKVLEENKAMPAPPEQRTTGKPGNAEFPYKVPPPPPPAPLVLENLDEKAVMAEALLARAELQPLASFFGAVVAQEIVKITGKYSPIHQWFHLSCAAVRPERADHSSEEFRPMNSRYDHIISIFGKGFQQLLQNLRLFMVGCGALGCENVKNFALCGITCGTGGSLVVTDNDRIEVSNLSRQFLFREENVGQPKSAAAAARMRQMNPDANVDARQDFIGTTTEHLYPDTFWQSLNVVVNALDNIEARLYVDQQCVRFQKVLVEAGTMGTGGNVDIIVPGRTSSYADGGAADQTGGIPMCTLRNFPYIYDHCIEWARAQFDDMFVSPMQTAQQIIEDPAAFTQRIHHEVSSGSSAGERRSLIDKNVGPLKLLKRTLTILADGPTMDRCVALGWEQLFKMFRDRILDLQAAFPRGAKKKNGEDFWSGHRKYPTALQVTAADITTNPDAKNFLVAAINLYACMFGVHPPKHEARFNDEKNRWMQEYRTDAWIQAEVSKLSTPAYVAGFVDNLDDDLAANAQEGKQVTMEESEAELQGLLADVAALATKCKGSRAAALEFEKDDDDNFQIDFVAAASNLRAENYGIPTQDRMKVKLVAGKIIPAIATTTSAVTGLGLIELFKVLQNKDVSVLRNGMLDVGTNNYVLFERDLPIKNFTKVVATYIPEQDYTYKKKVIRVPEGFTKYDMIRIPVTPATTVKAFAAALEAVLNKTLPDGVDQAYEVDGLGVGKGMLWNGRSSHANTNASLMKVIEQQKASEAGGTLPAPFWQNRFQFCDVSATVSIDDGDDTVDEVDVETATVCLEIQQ
Kind of test: Leishmania donovani Ubiquitin Activating Enzyme (LdE1). The following applies: 30 µM. It counts as functional.

The target of test [3] is T2, Aspartate--tRNA(Asp/Asn) ligase (Mycobacterium tuberculosis (strain ATCC 25618 / H37Rv)) (UniProt P9WFW3). Note: in the data most compounds retested in dose-response had high values.
T2 sequence (whole entry): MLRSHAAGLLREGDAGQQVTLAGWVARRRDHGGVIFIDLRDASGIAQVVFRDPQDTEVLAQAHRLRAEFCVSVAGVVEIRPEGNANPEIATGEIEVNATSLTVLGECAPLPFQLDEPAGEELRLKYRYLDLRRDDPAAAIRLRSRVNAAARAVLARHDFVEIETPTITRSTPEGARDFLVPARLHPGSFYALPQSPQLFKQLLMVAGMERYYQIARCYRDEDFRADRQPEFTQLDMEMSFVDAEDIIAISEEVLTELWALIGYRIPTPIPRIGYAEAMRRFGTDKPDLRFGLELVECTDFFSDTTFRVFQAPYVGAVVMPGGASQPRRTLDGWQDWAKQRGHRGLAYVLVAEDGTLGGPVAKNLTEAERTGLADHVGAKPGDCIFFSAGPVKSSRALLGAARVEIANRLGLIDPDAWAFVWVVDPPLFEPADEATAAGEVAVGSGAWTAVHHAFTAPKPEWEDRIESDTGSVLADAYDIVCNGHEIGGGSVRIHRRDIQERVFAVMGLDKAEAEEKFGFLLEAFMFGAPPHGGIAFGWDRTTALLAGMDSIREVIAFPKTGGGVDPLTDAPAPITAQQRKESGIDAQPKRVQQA
Kind of test: Assay for Asp RNA synthetase-1 from Mycobacterium tuberculosis. The following applies: 30 µM. In kind it is functional.

Test [4] has as its target AMP-activated protein kinase, AMPK (Homo sapiens) (UniProt P54646+O43741+P54619+Q9UGJ0+Q9Y478+Q13131+Q9UGI9). Kind of test: AMP-dependent Kinase enzyme assay. An in vitro enzyme assay that detects ADP turnover that is directly proportional to AMPK activity. This uses naive AMPK that is activated during the assay with MK-8722. In kind it is functional. The following applies: 30 µM.

Test [5] has as its target Sialic acid-binding Ig-like lectin 9 (Homo sapiens) (UniProt Q9Y336). The test can be described thus: Hs-Siglec9 ALPHAscreen SOP 20170721. The following applies: 10 µM.
Another test deals with Trypanosoma cruzi. The test can be described thus: Trypanosoma cruzi phosphomannomutase and mannose-1-phosphate guanylyltransferase assay. In kind it is functional. The following applies: 10 µM.
The target in test [6] is T3, Arginase-2, mitochondrial (Homo sapiens) (UniProt P78540).
T3 sequence (whole entry): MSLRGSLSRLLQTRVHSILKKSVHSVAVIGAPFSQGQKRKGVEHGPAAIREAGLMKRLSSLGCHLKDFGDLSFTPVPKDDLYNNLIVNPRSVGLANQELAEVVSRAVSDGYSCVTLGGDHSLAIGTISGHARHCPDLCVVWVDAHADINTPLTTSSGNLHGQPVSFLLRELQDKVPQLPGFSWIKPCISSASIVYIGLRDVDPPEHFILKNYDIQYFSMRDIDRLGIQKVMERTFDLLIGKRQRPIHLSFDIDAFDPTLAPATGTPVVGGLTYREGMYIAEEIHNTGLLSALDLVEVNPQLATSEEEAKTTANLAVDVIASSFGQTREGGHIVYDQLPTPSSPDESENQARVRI
Kind of test: in vitro enzyme assay to detect the production of urea directly proportional to the activity of Arginase II. Note: in the data most compounds retested in dose-response had high values. The following applies: 33.3 µM. In kind it is functional.

For test [7], the target named is T4, Proteasome subunit beta (Trypanosoma cruzi) (UniProt O96673).
T4 sequence (whole entry): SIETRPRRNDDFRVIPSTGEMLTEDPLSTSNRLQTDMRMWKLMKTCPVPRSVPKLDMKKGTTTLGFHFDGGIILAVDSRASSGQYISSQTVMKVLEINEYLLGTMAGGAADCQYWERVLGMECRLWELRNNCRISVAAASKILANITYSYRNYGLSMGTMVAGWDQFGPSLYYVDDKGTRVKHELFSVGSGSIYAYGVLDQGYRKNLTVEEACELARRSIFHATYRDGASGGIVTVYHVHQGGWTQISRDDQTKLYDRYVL
Kind of test: Trypanosoma cruzi proteasome chymotrypsin-like activity (TcProtChymo) assay. Note: in the data most compounds retested in dose-response had high values. In kind it is functional. The following applies: 9.37 µM.

The species named for another test is Homo sapiens. Kind of test: To identify inhibition of the IFN signalling (Jak-Stat) pathway via expression of an eGFP reporter gene under the control of an IFN-stimulated response element (ISRE) containing MxA promoter. In kind it is functional. The following applies: 30 µM. A general note: A reporter such as luciferase makes a cellular process visible.
In test [8] the target is Shiga toxin 2 (Escherichia coli O157:H7) (UniProt P09385+P09386). Kind of test: E. coli 0.157:H7 Shiga Toxin SOP - stx2 screening assay. It counts as functional. The following applies: 30 µM.
Test [9] deals with T5, Tyrosyl-tRNA synthetase, putative (Trypanosoma cruzi (strain CL Brener)) (UniProt Q4DSP6).
T5 sequence (whole entry): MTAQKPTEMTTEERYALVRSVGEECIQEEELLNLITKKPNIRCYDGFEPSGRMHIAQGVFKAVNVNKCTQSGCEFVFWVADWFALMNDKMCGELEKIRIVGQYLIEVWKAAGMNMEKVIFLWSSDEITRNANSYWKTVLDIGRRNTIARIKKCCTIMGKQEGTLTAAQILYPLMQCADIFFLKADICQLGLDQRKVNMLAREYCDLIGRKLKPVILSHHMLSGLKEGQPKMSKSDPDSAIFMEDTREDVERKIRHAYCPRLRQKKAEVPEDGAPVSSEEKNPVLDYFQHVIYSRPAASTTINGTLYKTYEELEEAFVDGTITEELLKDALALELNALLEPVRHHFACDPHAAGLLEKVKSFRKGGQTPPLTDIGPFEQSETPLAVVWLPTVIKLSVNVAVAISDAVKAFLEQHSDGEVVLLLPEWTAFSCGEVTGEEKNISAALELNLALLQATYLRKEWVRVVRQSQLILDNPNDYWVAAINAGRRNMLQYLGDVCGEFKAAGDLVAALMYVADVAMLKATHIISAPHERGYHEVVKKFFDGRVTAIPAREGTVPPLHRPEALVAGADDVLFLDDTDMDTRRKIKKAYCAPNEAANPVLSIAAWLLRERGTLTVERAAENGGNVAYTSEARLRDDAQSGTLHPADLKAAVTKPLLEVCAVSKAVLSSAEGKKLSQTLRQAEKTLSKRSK
Kind of test: Trypanosoma cruzi tyrosyl tRNA synthetase (TcYRS) _High Tyrosine SOP. Note: in the data most compounds retested in dose-response had high values. The following applies: 30 µM. In kind it is functional.

The target of test [10] is T5, Tyrosyl-tRNA synthetase, putative (Trypanosoma cruzi (strain CL Brener)). The test can be described thus: Trypanosoma cruzi tyrosyl tRNA synthetase (TcYRS) SOP. It counts as functional. The following applies: 30 µM.
Test [11] concerns the target Chromo domain-containing protein 1 (Saccharomyces cerevisiae (strain ATCC 204508 / S288c) (Baker's yeast)) (UniProt P32657). The test can be described thus: ScCHD-1 Enzyme Inhibition Assay. Note: in the data most compounds retested in dose-response had high values. In kind it is functional. The following applies: 30 µM.

These results are taken from ChEMBL document CHEMBL3988442, “University of Dundee, Small-Polar-MMV Screening Library” (2021).

For some assays here: Entries with a potency or affinity are not part of this list.

Chain of Sialic acid-binding Ig-like lectin 9 (Homo sapiens) (Q9Y336 whole entry): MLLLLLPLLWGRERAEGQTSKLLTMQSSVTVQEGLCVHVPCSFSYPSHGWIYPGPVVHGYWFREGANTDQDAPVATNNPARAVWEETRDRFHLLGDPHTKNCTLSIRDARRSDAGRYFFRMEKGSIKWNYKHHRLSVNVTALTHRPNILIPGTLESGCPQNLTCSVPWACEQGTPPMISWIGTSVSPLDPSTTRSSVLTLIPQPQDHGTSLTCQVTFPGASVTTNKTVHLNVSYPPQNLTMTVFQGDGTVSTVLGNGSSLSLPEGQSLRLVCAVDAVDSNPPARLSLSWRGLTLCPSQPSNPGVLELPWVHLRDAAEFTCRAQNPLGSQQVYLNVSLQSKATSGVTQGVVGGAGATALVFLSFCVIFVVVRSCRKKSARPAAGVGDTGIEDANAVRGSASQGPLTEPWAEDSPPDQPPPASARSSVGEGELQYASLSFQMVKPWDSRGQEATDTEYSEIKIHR
Chain of Protein translocase subunit SecA (Escherichia coli (strain K12)) (P10408 whole entry): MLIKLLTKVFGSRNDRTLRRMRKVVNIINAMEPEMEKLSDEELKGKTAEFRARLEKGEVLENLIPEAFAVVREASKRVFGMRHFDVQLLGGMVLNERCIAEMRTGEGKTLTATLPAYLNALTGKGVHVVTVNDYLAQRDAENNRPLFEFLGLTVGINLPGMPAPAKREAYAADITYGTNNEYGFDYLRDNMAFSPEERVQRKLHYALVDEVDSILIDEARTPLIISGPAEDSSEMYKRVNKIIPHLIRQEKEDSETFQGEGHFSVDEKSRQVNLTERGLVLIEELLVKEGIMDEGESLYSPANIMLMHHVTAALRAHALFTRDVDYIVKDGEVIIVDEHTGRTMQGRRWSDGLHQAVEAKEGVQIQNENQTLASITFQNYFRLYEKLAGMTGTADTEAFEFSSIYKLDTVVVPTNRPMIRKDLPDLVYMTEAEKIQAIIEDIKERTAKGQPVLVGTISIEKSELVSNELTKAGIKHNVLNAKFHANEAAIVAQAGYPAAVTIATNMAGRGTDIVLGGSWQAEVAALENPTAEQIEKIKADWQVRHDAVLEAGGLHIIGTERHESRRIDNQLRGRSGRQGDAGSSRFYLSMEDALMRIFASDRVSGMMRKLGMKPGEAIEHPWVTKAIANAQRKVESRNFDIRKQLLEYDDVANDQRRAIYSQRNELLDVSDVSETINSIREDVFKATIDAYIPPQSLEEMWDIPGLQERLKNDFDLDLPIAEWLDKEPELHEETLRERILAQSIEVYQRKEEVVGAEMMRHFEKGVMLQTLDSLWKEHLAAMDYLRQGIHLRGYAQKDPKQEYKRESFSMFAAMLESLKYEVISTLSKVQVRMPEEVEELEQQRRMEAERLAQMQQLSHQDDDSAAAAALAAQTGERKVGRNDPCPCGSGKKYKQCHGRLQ
Chain of Chromo domain-containing protein 1 (Saccharomyces cerevisiae (strain ATCC 204508 / S288c) (Baker's yeast)) (P32657 whole entry, the tested form may be a part): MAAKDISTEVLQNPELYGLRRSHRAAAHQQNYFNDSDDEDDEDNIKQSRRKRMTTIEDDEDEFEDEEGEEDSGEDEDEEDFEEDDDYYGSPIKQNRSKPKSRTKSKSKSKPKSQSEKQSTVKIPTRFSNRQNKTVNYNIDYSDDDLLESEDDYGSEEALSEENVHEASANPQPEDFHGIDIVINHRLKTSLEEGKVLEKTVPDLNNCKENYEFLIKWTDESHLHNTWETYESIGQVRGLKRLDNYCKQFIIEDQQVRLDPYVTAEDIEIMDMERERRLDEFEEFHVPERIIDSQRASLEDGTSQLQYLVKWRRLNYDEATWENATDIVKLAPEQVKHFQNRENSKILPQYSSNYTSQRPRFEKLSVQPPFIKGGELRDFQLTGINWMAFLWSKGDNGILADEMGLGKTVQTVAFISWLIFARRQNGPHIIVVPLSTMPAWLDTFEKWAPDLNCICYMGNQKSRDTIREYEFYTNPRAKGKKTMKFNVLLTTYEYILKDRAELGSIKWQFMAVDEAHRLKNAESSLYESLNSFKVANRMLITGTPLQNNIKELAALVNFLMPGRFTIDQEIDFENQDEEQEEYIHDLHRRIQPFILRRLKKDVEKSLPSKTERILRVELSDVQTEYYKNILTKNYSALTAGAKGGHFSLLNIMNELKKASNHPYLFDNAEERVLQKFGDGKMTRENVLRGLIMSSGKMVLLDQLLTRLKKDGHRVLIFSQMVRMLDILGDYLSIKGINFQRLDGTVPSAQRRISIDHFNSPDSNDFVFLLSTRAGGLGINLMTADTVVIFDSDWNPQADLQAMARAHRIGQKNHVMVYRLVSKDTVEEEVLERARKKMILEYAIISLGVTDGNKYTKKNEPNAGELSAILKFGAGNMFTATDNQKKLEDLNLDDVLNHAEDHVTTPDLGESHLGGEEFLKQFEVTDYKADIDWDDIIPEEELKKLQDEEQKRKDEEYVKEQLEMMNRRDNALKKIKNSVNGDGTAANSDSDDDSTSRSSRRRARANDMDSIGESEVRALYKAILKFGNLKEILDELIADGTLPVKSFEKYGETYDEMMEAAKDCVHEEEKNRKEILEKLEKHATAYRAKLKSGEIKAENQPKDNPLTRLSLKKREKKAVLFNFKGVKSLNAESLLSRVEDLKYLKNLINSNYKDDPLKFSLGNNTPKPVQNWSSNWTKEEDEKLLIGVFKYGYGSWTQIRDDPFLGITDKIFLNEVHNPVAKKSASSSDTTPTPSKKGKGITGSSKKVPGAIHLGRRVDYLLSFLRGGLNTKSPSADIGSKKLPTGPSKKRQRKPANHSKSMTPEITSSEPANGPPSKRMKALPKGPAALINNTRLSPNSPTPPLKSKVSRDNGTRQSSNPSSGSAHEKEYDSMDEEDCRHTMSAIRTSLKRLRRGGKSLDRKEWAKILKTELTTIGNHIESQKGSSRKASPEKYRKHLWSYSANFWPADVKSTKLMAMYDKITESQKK

For the molecule `O=C(N[C@H]1CN[C@H]2CCCO[C@H]21)c1ccno1`, the Percent Effect was -2.91% in [1]; 2.74% in test [2]; 0.661% in [3]; -1.51% in [4]; 4.01% in test [5]; 4.76% in the test with Trypanosoma cruzi. Moreover, the Percent Effect is -2.4% in test [6]; 6.76% in [7]; -9.47% in the test filed under Homo sapiens; 2.67% in [8]; 4.17% in test [9]; 6.17% in [10]. In addition, the Percent Effect in test [11] turned out to be 2.08%.

`CCN1C[C@H]2[C@@H](C1)N(S(=O)(=O)c1cccnc1)CC[C@H]2OC`: the Percent Effect in [1] is -0.0411%; in test [2] it was 5.33%; in test [3], 1.49%; in test [4], 5.24%; in test [5], -6.52%; in the test on Trypanosoma cruzi, -5.91%. Also, the Percent Effect in test [6] was -2.56%; in [7], 4.49%; in the test filed under Homo sapiens it was 14.5%; in [8], -25%; in test [9] it was -3.19%; in test [10] it was -3.85%. In test [11], the Percent Effect was -1.11%.

Take `O=C([C@H]1C[C@H]2OCC[C@H]2N(Cc2ccncc2)C1)N1CCCCO1`: the Percent Effect in test [1] is -5.42%; in test [2], 18.7%; in test [3] it was 0.349%; in test [4], -3.96%; in test [5] it was -0.793%; with Trypanosoma cruzi, 5.6%. For the same molecule, the Percent Effect in test [6] was -46.4%; in [7], 15.9%; in the test listed under Homo sapiens, -2.86%; in test [8], -11.8%; in [9], 8.33%; in test [10] it was 25%. Further, the Percent Effect in test [11] was -6.46%.

Regarding `O=C1NC2(CCNCC2)CC1c1cccnc1` (stereo not given), the Percent Effect was -0.858% in test [1]; 10.7% in test [2]; -1.51% in [3]; 15.3% in test [4]; -10.1% in test [5]; -6.89% in the test with Trypanosoma cruzi. Moreover, the Percent Effect in test [6] was 2.1%; in [7] it was 8.55%; in the test listed under Homo sapiens, 13.1%; in test [8] it was -1.63%; in [9], 4.25%; in test [10] it was 8.97%. For the same molecule, the Percent Effect in test [11] is -2.26%.

For `NCC1(c2cccc(Br)c2)CCOCC1`, the Percent Effect in [1] is -5.22%; in [2] it was 2.7%; in [3] it was 5.62%; in test [4] it was -4.06%; in test [5], -6.14%; in the test with Trypanosoma cruzi, -2.93%. The Percent Effect is -22.5% in test [6]; 8.2% in test [7]; 2.44% in the test listed under Homo sapiens; -23.5% in test [8]; 8.91% in test [9]; -6.1% in test [10]. Moreover, the Percent Effect in [11] is -2.29%.
